Test results published in the supplement of paper PMC10849652.
The full data set covers some 7,900 targets. This sample favours those with a hit. About 0.6% of all pairs of compound and target were hits.

Legend:
Experiment in all cases: log2 fold change, soluble protein after heating vs DMSO (PISA); higher = thermal stabilisation; K562 cells, 10 uM, 30 min; active = over 0.2 and 3.5 SD of the protein, either way, in both replicates (recomputed)
bafetinib = compound: Cc1ccc(NC(=O)c2ccc(CN3CC[C@H](N(C)C)C3)c(C(F)(F)F)c2)cc1Nc1nccc(-c2cncnc2)n1 [bafetinib]
In short: (§1)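 Soluble protein was quantified by TMTpro 16plex LC-MS/MS after channel sums were equalised. It was obtained as the supernatant after 21,000xg for 90 min from pooled aliquots of K562 cells (2×10^6 cells/mL, 10 μM compound, 30 min) heated for 3 min across 48°C-58°C and extracted in PBS with 0.5% NP-40 at 4°C. Thermal stability values are relative to control samples and come from duplicates. They are given as log2 fold changes.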

[1] = compound: Cc1cccc(CC(=O)N2CCc3c2ccc(-c2cn(C)c4ncnc(N)c24)c3F)n1
In short: as §1

nilotinib = compound: Cc1cn(-c2cc(NC(=O)c3ccc(C)c(Nc4nccc(-c5cccnc5)n4)c3)cc(C(F)(F)F)c2)cn1 [nilotinib]
In short: as §1

[2] = compound: Cc1nc(Nc2n[nH]c3c2CN(C(=O)N[C@H](CN(C)C)c2ccccc2)C3(C)C)c2sccc2n1
In short: as §1

dasatinib = compound: Cc1nc(Nc2ncc(C(=O)Nc3c(C)cccc3Cl)s2)cc(N2CCN(CCO)CC2)n1 [dasatinib]
In short: as §1

[3] = compound: Cc1ncc(-c2ccnc(Nc3ccc(S(C)(=O)=O)cc3)n2)n1C(C)C
In short: as §1

[4] = compound: Cn1cc(-c2ccc3c(c2)CCN3C(=O)Cc2cccc(C(F)(F)F)c2)c2c(N)ncnc21
In short: as §1

[5] = compound: Cn1cc(-c2ccc3nnc(C(F)(F)c4ccc5ncccc5c4)n3n2)cn1
In short: as §1

tipifarnib = compound: Cn1cncc1[C@@](N)(c1ccc(Cl)cc1)c1ccc2c(c1)c(-c1cccc(Cl)c1)cc(=O)n2C [tipifarnib]
In short: as §1

mubritinib = compound: FC(F)(F)c1ccc(/C=C/c2nc(COc3ccc(CCCCn4ccnn4)cc3)co2)cc1 [mubritinib]
In short: as §1

[6] = compound: NC(=O)Nc1cc(-c2cccc(F)c2)sc1C(=O)N[C@H]1CCCNC1
In short: as §1

[7] = compound: NC(=O)c1cnc(N[C@@H]2CCCC[C@@H]2N)nc1Nc1cccc(-n2nccn2)c1
In short: as §1

[8] = compound: NC1(c2ccc(-c3nc4ccn5c(=O)[nH]nc5c4cc3-c3ccccc3)cc2)CCC1
In short: as §1

[9] = compound: NCC(=O)Nc1ccc(-n2nc(C(F)(F)F)cc2-c2ccc3c(ccc4ccccc43)c2)cc1
In short: as §1

entinostat = compound: Nc1ccccc1NC(=O)c1ccc(CNC(=O)OCc2cccnc2)cc1 [entinostat]
In short: as §1

vorinostat = compound: O=C(CCCCCCC(=O)Nc1ccccc1)NO [vorinostat]
In short: as §1

citarinostat = compound: O=C(CCCCCCNC(=O)c1cnc(N(c2ccccc2)c2ccccc2Cl)nc1)NO [citarinostat]
In short: as §1

silmitasertib = compound: O=C(O)c1ccc2c(c1)nc(Nc1cccc(Cl)c1)c1ccncc12 [silmitasertib]
In short: as §1

[10] = compound: O=C1NC(=O)C(c2cnc3ccccn23)=C1c1cn2c3c(cc(F)cc13)CN(C(=O)N1CCCCC1)CC2
In short: as §1

[11] = compound: c1cc(OCCN2CCCCC2)cc(-c2n[nH]c3ccc(-c4nnc[nH]4)cc23)c1
In short: as §1

Measured: log2 fold change

UTP14A (UniProt Q9BVJ6)
inactive: bafetinib 0.157 | [1] 0 | nilotinib 0.011 | [2] -0.009 | dasatinib 0.07 | [3] -0.118 | [4] -0.285 | [5] -0.09 | tipifarnib 0.089 | mubritinib -0.086 | [6] 0.079 | [7] 0.048 | [8] 0.083 | [9] 0.076 | entinostat 0.012 | vorinostat 0 | citarinostat -0.04 | silmitasertib 0.128 | [10] 0.082 | [11] -0.092

VPS52 (UniProt Q8N1B4)
inactive: bafetinib -0.005 | [1] -0.031 | nilotinib -0.085 | [2] -0.086 | dasatinib -0.071 | [3] 0.091 | [4] 0.001 | [5] -0.016 | tipifarnib -0.089 | mubritinib 0 | [6] 0.065 | [7] -0.005 | [8] -0.132 | [9] -0.039 | entinostat 0.037 | vorinostat 0.086 | citarinostat 0.015 | silmitasertib 0.08 | [10] 0.02 | [11] 0.016

TMEM173 (UniProt Q86WV6)
Sequence of UniProt Q86WV6 (Q86WV6 whole entry, looked up): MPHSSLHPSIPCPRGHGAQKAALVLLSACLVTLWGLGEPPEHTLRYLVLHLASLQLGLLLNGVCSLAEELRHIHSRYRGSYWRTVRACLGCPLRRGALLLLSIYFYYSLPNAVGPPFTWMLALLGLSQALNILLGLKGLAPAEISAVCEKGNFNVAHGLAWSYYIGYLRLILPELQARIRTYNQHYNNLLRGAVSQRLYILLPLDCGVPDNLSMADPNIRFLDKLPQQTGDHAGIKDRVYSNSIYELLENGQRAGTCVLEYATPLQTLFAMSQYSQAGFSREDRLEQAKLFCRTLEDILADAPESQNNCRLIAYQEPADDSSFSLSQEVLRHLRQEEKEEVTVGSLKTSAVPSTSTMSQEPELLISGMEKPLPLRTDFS
inactive: bafetinib 0.007 | [1] 0.019 | nilotinib -0.129 | [2] -0.013 | dasatinib -0.156 | [3] 0.003 | [4] 0.001 | [5] -0.046 | tipifarnib 0.021 | mubritinib 0.066 | [6] 0.002 | [7] -0.041 | [8] -0.078 | [9] -0.06 | entinostat 0.032 | vorinostat -0.09 | citarinostat -0.028 | silmitasertib -0.041 | [10] 0.035 | [11] 0.006

TTI1 (UniProt O43156)
Sequence of UniProt O43156 (O43156 whole entry, looked up): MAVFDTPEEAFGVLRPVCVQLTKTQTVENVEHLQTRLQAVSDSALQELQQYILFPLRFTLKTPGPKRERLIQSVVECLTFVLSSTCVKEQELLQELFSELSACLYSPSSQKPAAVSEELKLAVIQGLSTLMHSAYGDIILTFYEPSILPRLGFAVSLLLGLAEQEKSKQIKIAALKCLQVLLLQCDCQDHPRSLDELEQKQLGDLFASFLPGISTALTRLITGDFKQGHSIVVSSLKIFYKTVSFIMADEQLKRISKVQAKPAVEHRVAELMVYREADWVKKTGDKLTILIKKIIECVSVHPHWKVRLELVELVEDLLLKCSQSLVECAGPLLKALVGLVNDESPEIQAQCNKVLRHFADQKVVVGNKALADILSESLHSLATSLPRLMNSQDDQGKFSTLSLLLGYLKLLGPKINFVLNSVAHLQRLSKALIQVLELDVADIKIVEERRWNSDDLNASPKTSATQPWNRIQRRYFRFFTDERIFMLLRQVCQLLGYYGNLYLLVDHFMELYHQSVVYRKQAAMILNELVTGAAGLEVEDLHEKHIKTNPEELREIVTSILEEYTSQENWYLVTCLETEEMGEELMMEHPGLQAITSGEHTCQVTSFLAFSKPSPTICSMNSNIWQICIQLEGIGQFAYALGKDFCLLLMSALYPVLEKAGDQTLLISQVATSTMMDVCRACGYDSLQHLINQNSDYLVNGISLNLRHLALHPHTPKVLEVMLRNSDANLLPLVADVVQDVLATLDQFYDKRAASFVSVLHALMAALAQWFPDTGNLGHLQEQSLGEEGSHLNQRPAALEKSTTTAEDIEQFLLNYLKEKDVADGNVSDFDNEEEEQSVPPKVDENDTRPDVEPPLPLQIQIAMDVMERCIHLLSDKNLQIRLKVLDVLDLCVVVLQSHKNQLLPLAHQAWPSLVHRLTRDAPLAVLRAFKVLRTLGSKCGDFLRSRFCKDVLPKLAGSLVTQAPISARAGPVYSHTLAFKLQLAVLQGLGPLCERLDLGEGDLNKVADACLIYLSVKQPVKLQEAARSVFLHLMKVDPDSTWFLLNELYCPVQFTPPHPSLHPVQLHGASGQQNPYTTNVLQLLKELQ
inactive: bafetinib -0.006 | [1] 0.165 | nilotinib -0.036 | [2] -0.102 | dasatinib -0.076 | [3] 0.039 | [4] 0.085 | [5] 0 | tipifarnib -0.103 | mubritinib 0.095 | [6] -0.079 | [7] -0.093 | [8] -0.181 | [9] -0.022 | entinostat 0 | vorinostat 0.142 | citarinostat 0.028 | silmitasertib 0.062 | [10] 0.057 | [11] -0.099

UFL1 (UniProt O94874)
inactive: bafetinib 0.032 | [1] 0.018 | nilotinib -0.119 | [2] -0.009 | dasatinib -0.165 | [3] 0.083 | [4] -0.013 | [5] -0.007 | tipifarnib -0.052 | mubritinib 0.062 | [6] -0.06 | [7] -0.013 | [8] -0.107 | [9] -0.066 | entinostat 0.059 | vorinostat 0.074 | citarinostat 0.063 | silmitasertib 0.029 | [10] -0.013 | [11] -0.048

TMEM120A (UniProt Q9BXJ8)
Sequence of UniProt Q9BXJ8 (Q9BXJ8 whole entry, looked up): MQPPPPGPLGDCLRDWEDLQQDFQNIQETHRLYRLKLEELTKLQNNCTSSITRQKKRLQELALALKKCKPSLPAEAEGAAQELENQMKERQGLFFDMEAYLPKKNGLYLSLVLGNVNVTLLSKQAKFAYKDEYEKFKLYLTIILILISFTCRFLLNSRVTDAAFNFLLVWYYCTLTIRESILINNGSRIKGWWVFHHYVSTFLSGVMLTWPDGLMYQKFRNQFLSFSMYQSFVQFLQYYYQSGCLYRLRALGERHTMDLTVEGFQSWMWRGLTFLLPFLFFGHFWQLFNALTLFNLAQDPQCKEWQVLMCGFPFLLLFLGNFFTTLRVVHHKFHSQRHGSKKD
inactive: [1] -0.054 | nilotinib -0.009 | [2] -0.038 | dasatinib 0.046 | [3] -0.09 | [4] 0.053 | [5] 0.057 | tipifarnib 0.011 | mubritinib 0.048 | [6] 0.229 | [7] 0.089 | [8] 0.058 | [9] 0.091 | entinostat 0.002 | vorinostat 0.1 | citarinostat 0.252 | silmitasertib -0.124 | [10] 0.185 | [11] 0.082
active: bafetinib 0.454

WASHC2C, A0A096LPC5
inactive: bafetinib -0.144 | [1] -0.335 | nilotinib 0.093 | [2] -0.101 | dasatinib 0.13 | [3] -0.003 | [4] -0.016 | [5] -0.082 | tipifarnib 0.283 | mubritinib 0.123 | [6] -0.084 | [7] -0.208 | [8] -0.06 | [9] -0.058 | entinostat -0.015 | vorinostat -0.209 | citarinostat -0.113 | silmitasertib 0.361 | [10] 0.001 | [11] -0.151

TMEM214 (UniProt Q6NUQ4)
inactive: bafetinib 0.017 | [1] 0.029 | nilotinib -0.117 | [2] -0.02 | dasatinib -0.071 | [3] 0.023 | [4] -0.022 | [5] -0.041 | tipifarnib -0.047 | mubritinib 0.005 | [6] -0.01 | [7] 0.049 | [8] -0.003 | [9] 0.022 | entinostat 0.003 | vorinostat 0.047 | citarinostat -0.01 | silmitasertib 0.006 | [10] 0.02 | [11] -0.022

UBAP2L isoform 5 (UniProt Q14157)
Sequence of UniProt Q14157 (Q14157 whole entry, looked up): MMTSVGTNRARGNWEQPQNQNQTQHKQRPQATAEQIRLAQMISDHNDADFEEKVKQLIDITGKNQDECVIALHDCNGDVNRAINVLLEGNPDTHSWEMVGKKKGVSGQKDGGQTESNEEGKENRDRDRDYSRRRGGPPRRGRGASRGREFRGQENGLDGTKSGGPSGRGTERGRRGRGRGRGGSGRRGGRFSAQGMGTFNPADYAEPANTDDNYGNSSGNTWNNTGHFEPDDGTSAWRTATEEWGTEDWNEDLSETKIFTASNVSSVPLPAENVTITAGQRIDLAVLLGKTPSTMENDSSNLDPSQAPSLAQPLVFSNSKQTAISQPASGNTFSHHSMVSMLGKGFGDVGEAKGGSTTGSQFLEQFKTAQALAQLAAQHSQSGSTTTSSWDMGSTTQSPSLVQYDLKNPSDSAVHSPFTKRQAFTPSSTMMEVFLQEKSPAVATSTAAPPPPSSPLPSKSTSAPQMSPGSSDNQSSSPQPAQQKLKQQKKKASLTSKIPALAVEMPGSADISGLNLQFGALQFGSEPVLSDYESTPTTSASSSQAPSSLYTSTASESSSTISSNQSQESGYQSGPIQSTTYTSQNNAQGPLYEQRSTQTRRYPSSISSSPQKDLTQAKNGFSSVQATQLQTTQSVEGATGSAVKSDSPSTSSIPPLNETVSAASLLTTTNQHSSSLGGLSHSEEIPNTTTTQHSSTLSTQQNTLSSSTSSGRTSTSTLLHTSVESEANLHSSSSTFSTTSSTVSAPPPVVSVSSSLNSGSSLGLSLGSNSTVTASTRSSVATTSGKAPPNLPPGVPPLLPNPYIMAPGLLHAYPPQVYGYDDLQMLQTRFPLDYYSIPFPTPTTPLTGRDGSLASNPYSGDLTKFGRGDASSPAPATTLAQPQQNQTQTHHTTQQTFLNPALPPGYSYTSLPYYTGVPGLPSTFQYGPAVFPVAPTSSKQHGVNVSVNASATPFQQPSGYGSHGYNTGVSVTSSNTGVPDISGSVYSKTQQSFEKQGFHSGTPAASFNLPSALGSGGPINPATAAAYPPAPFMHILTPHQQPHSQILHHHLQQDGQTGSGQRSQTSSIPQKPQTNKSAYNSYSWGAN
inactive: bafetinib -0.044 | [1] -0.02 | nilotinib -0.003 | [2] -0.015 | dasatinib 0.005 | [3] 0.007 | [4] 0.011 | [5] -0.003 | tipifarnib -0.028 | mubritinib 0.024 | [6] 0.017 | [7] -0.004 | [8] -0.013 | [9] 0.001 | entinostat -0.016 | vorinostat -0.016 | citarinostat 0.013 | silmitasertib -0.007 | [10] -0.029 | [11] 0.023

TSFM (UniProt P43897)
Sequence of UniProt P43897 (P43897 whole entry, looked up): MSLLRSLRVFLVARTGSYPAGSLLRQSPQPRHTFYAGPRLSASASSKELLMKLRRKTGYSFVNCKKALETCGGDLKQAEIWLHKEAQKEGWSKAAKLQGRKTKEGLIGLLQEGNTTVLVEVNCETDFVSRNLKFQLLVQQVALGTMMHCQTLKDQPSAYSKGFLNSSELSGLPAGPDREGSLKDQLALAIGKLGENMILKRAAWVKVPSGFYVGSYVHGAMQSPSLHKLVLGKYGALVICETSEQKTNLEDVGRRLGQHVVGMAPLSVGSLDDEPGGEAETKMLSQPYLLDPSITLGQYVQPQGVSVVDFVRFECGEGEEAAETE
inactive: bafetinib 0.091 | [1] -0.087 | nilotinib 0.062 | [2] -0.217 | dasatinib -0.143 | [3] 0.039 | [4] 0.033 | [5] 0.033 | tipifarnib 0.013 | [6] -0.068 | [7] 0.03 | [8] -0.05 | [9] -0.076 | entinostat 0.162 | vorinostat 0.016 | citarinostat 0.181 | silmitasertib 0.11 | [10] -0.043 | [11] 0
active: mubritinib -0.36

USP24 (UniProt Q9UPU5)
inactive: bafetinib 0.037 | [1] 0.034 | nilotinib 0.096 | [2] 0.007 | dasatinib -0.098 | [3] 0.09 | [4] 0.144 | [5] 0.105 | tipifarnib -0.072 | mubritinib 0.056 | [6] 0.18 | [7] 0.079 | [8] -0.053 | [9] 0.07 | entinostat -0.095 | vorinostat -0.012 | citarinostat 0.012 | silmitasertib 0.188 | [10] -0.2 | [11] 0.11

XPNPEP3 (UniProt Q9NQH7)
Sequence of UniProt Q9NQH7 (Q9NQH7 whole entry, looked up): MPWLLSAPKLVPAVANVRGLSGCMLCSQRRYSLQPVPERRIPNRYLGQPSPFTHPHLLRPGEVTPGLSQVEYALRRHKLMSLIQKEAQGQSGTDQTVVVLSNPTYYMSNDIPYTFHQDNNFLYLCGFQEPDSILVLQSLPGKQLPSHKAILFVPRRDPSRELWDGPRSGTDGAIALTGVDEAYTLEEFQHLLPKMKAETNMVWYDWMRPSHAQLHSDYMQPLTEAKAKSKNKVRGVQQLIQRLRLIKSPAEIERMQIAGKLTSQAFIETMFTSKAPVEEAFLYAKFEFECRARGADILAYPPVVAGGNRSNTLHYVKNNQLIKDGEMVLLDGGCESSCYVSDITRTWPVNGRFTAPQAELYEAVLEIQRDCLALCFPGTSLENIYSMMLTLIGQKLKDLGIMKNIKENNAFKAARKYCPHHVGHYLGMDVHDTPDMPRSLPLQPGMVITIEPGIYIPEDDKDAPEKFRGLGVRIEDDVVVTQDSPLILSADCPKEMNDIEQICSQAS
inactive: bafetinib -0.06 | [1] 0.008 | nilotinib -0.034 | [2] 0.027 | dasatinib 0.021 | [3] -0.041 | [4] 0.092 | [5] -0.031 | tipifarnib -0.065 | mubritinib 0.02 | [6] 0.034 | [7] -0.007 | [8] -0.074 | [9] 0 | entinostat -0.024 | vorinostat -0.002 | citarinostat -0.007 | silmitasertib -0.004 | [10] -0.02 | [11] -0.022

TXNIP (UniProt Q9H3M7)
inactive: bafetinib 0.03 | [1] -0.072 | nilotinib 0.018 | [2] 0.185 | dasatinib 0.005 | [3] -0.264 | [4] 0.105 | [5] -0.105 | tipifarnib 0.199 | mubritinib -0.264 | [6] 0.091 | [7] -0.024 | [8] 0.19 | [9] 0.007 | entinostat -0.009 | vorinostat 0.018 | citarinostat 0.071 | silmitasertib 0.115 | [10] -0.079 | [11] 0.005

USP34 (UniProt Q70CQ2)
inactive: bafetinib -0.004 | [1] -0.002 | nilotinib -0.054 | [2] 0.034 | dasatinib -0.141 | [3] -0.223 | [4] -0.012 | [5] 0.033 | tipifarnib -0.134 | mubritinib -0.049 | [6] 0.012 | [7] -0.08 | [8] -0.131 | [9] -0.02 | entinostat 0.024 | vorinostat 0.118 | citarinostat 0.123 | silmitasertib 0.045 | [10] -0.008 | [11] -0.074

UTP4 (UniProt Q969X6)
inactive: bafetinib -0.04 | [1] -0.013 | nilotinib 0.021 | [2] 0.035 | dasatinib 0.039 | [3] 0.143 | [4] -0.042 | [5] -0.014 | tipifarnib 0.058 | mubritinib -0.025 | [6] 0.049 | [7] 0.033 | [8] 0.075 | [9] 0.05 | entinostat -0.037 | vorinostat -0.051 | citarinostat -0.002 | silmitasertib 0.064 | [10] 0.06 | [11] -0.03

WDR11 (UniProt Q9BZH6)
Sequence of UniProt Q9BZH6 (Q9BZH6 whole entry, looked up): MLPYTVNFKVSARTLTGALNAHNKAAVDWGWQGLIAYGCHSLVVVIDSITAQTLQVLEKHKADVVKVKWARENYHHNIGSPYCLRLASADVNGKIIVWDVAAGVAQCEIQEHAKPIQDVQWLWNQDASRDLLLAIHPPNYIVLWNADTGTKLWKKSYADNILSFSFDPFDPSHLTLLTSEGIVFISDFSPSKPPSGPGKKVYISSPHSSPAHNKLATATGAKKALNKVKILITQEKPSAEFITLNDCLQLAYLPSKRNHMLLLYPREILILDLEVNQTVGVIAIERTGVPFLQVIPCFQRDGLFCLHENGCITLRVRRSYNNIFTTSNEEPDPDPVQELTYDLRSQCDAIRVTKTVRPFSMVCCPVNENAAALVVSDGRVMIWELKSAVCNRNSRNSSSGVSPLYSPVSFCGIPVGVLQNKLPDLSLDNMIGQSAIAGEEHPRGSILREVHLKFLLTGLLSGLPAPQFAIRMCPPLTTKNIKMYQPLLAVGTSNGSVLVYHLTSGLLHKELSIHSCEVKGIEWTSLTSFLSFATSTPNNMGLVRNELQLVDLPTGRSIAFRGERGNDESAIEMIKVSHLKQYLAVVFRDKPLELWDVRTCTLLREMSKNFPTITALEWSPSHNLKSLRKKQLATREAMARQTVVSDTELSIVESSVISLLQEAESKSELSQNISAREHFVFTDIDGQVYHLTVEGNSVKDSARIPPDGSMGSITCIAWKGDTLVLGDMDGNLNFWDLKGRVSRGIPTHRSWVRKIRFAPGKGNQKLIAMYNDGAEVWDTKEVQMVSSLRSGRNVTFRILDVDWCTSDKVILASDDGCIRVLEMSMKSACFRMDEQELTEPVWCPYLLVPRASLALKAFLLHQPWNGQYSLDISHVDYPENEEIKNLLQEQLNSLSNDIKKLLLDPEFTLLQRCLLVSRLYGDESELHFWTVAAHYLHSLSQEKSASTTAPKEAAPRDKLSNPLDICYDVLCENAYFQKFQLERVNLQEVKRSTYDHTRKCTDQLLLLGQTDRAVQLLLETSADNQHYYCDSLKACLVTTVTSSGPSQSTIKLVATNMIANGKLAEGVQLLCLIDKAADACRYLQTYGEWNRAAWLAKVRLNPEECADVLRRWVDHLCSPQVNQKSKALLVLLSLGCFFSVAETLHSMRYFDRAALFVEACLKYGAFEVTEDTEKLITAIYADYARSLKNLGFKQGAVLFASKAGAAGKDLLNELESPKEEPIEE
inactive: bafetinib 0.063 | [1] -0.067 | nilotinib -0.229 | [2] 0.051 | dasatinib 0.056 | [3] -0.121 | [4] -0.018 | [5] 0.046 | tipifarnib 0.038 | mubritinib 0.051 | [6] 0.039 | [7] -0.164 | [8] -0.087 | [9] -0.192 | entinostat -0.024 | vorinostat -0.007 | citarinostat -0.067 | silmitasertib -0.025 | [10] -0.016 | [11] -0.036
